Data: PubChem BioAssay (NCATS)
Records with an inconclusive call do not appear. Activity calls are given as the source filed them. Unless noted, the call rests on the fitted dose curve; in most records, active means well fitted cell-killing curve with a large enough effect; inconclusive means small, poorly fitted or top-dose-only effect; inactive means flat fitted curve, though single readings scatter.

Key:
[1] = Cell Viability - LYMP2-025 (AID 976);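 further: series mostly up to about 92 µM; plate controls were DMSO only for no effect and tetraoctylammonium bromide control for full effect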
Method in brief: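 Seed 2500 LYMP2-025 cells/well; 5 hr at 37 C; add compound; 24 hr at 37 C; add CellTiter-Glo; 30 min RT; read luminescence. AC50 from Hill-modelled concentration-response.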

[2] = Cell Viability - LYMP2-002 (AID 977);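 further: series mostly up to about 92 µM; plate controls were DMSO only for no effect and 92 µM tetraoctylammonium bromide for full effect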
Method in brief: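 Luminescent ATP readout (CellTiter-Glo, 30 min room temperature) after 24 h compound exposure at 37 C of a human lymphoblastoid line, 2500 cells/well. AC50 values derived by standard Hill fitting of qHTS concentration-response data.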

[3] = Cell Viability - LYMP2-006 (AID 978); further: series mostly up to about 92 µM; on the % scale 0 is the no-effect control and ±100 the full control effect; nearly all actives have a fitted effect of over 60% in size
Method in brief: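 qHTS, 1536-well; 2500 cells/well, 5 hr 37 C; cpd 24 hr 37 C; CellTiter-Glo 30 min RT; luminescence. Tetraoctylammonium bromide pos. ctrl. AC50 via Hill eqn.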

[4] = Cell Viability - LYMP2-007 (AID 979);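 further: cells exposed to compound for 24 h before reading; 0% = DMSO only and the negative end = 92 µM tetraoctylammonium bromide; nearly all actives have a fitted effect of over 60% in size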
Method in brief: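 Luminescent ATP signal (CellTiter-Glo) serves as the viability read-out after 24 hr compound treatment of lymphoblastoid cells in complete medium at 37 C. Concentration-response data were fitted to the Hill equation to give AC50 values.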

[5] = Cell Viability - LYMP2-008 (AID 980); further: on the % scale 0 is the no-effect control and ±100 the full control effect; nearly all actives have a fitted effect of over 60% in size
Method in brief: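 qHTS, human lymphoblastoid line, 2500 cells/well; 5 hr preincubation, 24 hr compound, 37 C. CellTiter-Glo ATP luminescence. AC50 via Hill equation. Tetraoctylammonium bromide positive control.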

[6] = Cell Viability - LYMP2-010 (AID 981); further: on the % scale 0 is the no-effect control and ±100 the full control effect; nearly all actives have a fitted effect of over 55% in size
Method in brief: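 Luminescent ATP signal (CellTiter-Glo) served as the viability read-out. Cells of the human lymphoblastoid line were treated with compound over a concentration range for 24 hours at 37 C, and AC50 values came from Hill-equation modeling.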

[7] = Cell Viability - LYMP2-012 (AID 982);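 further: cellular ATP by luciferase luminescence where a drop means cytotoxicity; cells exposed to compound for one day before reading; 0% = DMSO only and full loss = 92 µM tetraoctylammonium bromide; nearly all actives have a fitted effect of over 55% in size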
[8] = Cell Viability - LYMP2-016 (AID 984); further: on the % scale 0 is the no-effect control and ±100 the full control effect; nearly all actives have a fitted effect of over 55% in size
Method in brief: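 qHTS, 1536-well: 2500 LYMP2-016 cells/well, 5 hr 37 C, compound added, 24 hr 37 C, CellTiter-Glo 30 min RT, luminescence. Tetraoctylammonium bromide positive control. AC50 via Hill fit.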

[9] = Cell Viability - LYMP2-018 (AID 985);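 further: plate controls were DMSO only for no effect and tetraoctylammonium bromide at 92 µM for full effect; nearly all actives have a fitted effect of over 50% in size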
Method in brief: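 Luminescent ATP signal (CellTiter-Glo, read after 30 min at room temperature) reports viable cells after 24 hr compound treatment at 37 C. Concentration-response data were fitted to the standard Hill equation for AC50.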

[10] = Cell Viability - LYMP2-020 (AID 986);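 further: series mostly up to about 92 µM; plate controls were DMSO only for no effect and tetraoctylammonium bromide at 92 µM for full effect; nearly all actives have a fitted effect of over 55% in size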
Method in brief: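 Luminescent ATP signal (CellTiter-Glo, 30 min at room temperature) is the read-out after 24 h compound treatment of lymphoblastoid cells at 37 C. AC50 values come from Hill-equation fits across concentrations.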

[11] = Cell Viability - LYMP2-022 (AID 987)
Method in brief: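 qHTS: human lymphoblastoid cells 2500/well; 5 hr 37 C; cpd added; 24 hr 37 C; CellTiter-Glo, 30 min RT; luminescence. AC50 via Hill fit; tetraoctylammonium bromide positive ctrl.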

[12] = Cell Viability - LYMP2-024 (AID 988);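 further: plate controls were DMSO only for no effect and 92 µM tetraoctylammonium bromide for full effect; nearly all actives have a fitted effect of over 60% in size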
Method in brief: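 Steps: seed 2500 cells/well, 5 hr 37 C; add compound, 24 hr 37 C; add CellTiter-Glo, 30 min room temperature; read luminescence. AC50 derived by Hill modelling of concentration-dependent ATP loss.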

[13] = Cell Viability - LYMP2-026 (AID 989); further: on the % scale 0 is the no-effect control and ±100 the full control effect; nearly all actives have a fitted effect of over 50% in size
Method in brief: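 Luminescent ATP signal (CellTiter-Glo, 30 min room temperature) measures viable lymphoblastoid cells after 24 hr compound treatment at 37 C. Decreased ATP reflects acute toxicity; AC50 values come from Hill-equation modeling.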

[14] = Cell Viability - LYMP1-002 - Assay at 24 hr (AID 993); further: on the % scale 0 is the no-effect control and ±100 the full control effect
Method in brief: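 Cells plated 2500/well, 5 hr 37 C; compounds added, 24 hr 37 C; CellTiter-Glo added, 30 min RT; luminescence read. Tetraoctylammonium bromide positive control. Hill-equation AC50.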

[15] = Cell Viability - LYMP1-002 - Assay at 40 hr (AID 994)
Method in brief: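 Luminescent ATP signal served as the viability readout, with decreases taken as toxicity. Cells were treated with compounds across a concentration range for 40 hours at 37 C, and AC50 values came from standard Hill modeling.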

[16] = qHTS Assay for Identification of Small Molecule Inducers of Hypoxia Response (AID 2120; active means well fitted curve in the direction sought with a large enough effect in the signal ratio, with a control signal flat, not every such curve was filed as active; the % refers to the signal ratio; further: 0% is about no effect)
Method in brief: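 ME-180 HRE-bla cells plated in Opti-MEM/0.5% dialyzed FBS, rested 4-5 h, then dosed with compound titrations by pin tool. After 17 h at 37 degrees C, CCF4 dye loaded 2.5 h at RT; 460/530 nm ratio gave %Activity and AC50.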

[17] = molecular target: Estrogen receptor (Homo sapiens) (UniProt P03372); assay: qHTS assay for small molecule agonists of estrogen receptor alpha signaling (AID 588514; calls by dose curve;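 further: 0% = vehicle only and 100% = reference agonist; nearly all actives have a fitted effect of over 70% in size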)
Chain of Estrogen receptor (Homo sapiens) (P03372 whole entry, looked up): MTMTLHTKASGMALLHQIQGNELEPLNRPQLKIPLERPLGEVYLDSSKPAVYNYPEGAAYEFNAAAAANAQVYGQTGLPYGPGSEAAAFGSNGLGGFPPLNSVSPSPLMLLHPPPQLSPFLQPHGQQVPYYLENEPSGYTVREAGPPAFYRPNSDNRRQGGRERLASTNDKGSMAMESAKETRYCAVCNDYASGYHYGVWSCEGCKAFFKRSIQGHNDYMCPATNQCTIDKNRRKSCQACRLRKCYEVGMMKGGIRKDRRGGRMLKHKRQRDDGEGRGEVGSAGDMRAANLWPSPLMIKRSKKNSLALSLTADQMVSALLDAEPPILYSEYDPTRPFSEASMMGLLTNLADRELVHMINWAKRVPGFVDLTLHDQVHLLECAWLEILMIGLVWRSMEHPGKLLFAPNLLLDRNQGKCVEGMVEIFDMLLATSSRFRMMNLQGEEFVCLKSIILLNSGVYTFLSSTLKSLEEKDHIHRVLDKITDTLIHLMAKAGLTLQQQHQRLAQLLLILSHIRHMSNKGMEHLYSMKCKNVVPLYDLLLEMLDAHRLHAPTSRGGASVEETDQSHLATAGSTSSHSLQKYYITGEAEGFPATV
Method in brief: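 Cells were plated at 5000/well, incubated 4 hrs at 37 C, dosed with compound titration series, incubated 18 hrs at 37 C, loaded with CCF4 dye for 2 hrs at RT, then fluorescence was read.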

[18] = Cell Viability - LYMP2-014 (AID 983);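 further: series mostly up to about 92 µM; plate controls were DMSO only for no effect and 92 µM tetraoctylammonium bromide for full effect; nearly all actives have a fitted effect of over 50% in size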
Method in brief: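 Luminescent ATP signal (CellTiter-Glo, 30 min at room temperature) serves as the viability read-out after 24 hr compound exposure at 37 C. Cells were seeded at 2500 per well and settled 5 hr beforehand.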

[19] = molecular target: Androgen receptor (Homo sapiens) (UniProt P10275); assay: qHTS assay for small molecule agonists of androgen receptor signaling (AID 588515; active means well fitted curve in the direction sought with a large enough effect in the signal ratio, with a control signal flat; the % refers to the signal ratio; further: on the % scale 0 is the no-effect control and ±100 the full control effect); settings: AR-UAS-bla HEK293, beta-lactamase ratio, agonist 16 h; hits give high values
Chain of Androgen receptor (Homo sapiens) (P10275 whole entry, looked up): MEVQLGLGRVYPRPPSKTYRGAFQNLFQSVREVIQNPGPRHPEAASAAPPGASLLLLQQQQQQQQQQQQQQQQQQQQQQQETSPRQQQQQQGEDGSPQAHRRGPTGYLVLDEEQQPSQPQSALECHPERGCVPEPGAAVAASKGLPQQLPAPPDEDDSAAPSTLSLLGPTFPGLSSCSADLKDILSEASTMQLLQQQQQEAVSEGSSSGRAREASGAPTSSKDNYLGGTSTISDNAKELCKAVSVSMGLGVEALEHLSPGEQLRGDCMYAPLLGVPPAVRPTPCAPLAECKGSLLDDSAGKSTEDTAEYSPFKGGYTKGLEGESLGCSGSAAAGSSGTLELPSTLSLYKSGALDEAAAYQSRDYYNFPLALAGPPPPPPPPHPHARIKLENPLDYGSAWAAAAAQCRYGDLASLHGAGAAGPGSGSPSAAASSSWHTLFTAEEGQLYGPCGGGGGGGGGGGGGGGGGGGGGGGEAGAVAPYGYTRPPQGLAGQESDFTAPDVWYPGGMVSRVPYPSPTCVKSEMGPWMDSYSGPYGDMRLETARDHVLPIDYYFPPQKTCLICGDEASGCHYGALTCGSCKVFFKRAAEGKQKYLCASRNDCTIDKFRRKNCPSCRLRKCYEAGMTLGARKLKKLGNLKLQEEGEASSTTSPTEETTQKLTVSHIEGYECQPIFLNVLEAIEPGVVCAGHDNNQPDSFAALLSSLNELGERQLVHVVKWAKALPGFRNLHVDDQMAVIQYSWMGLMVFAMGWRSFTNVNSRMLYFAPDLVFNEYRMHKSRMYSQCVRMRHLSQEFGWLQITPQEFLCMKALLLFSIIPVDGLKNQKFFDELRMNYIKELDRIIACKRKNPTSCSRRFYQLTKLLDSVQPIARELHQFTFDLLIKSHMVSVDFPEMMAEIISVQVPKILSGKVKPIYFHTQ
Method in brief: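 EC50 and efficacy came from Hill fits of titrations (up to 92 uM) normalized to 30 nM R1881 as 100% and DMSO as 0%. Compound exposure was 16 h at 37 C on AR-UAS-bla HEK293 cells, with a 405/460/530 nm CCF4 fluorescence read.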

CCc1ccccc1O
inactive: Potency [1] | Potency [2] | Potency [3] | Potency [4] | Potency [5] | Potency [6] | Potency [7] | Potency [8] | Potency [9] | Potency [10] | Potency [11] | Potency [12] | outcome [13] | Potency [14] | Potency [15] | outcome [16] | Potency [17]

Cc1cc(C)cc([N+](=O)[O-])c1
inactive: Potency [1] | Potency [2] | Potency [3] | Potency [4] | Potency [5] | Potency [6] | Potency [7] | Potency [18] | Potency [8] | Potency [9] | Potency [10] | Potency [11] | Potency [12] | outcome [13] | Potency [14] | Potency [15] | outcome [16] | Potency [17]

Nc1ccc(F)cc1F
inactive: Potency [1] | Potency [2] | Potency [3] | Potency [5] | Potency [6] | Potency [7] | Potency [18] | Potency [8] | Potency [10] | Potency [11] | Potency [12] | outcome [13] | Potency [14] | Potency [15] | outcome [16] | Potency [17] | activation [19] 18.9%

CC(C)=C1CCC(C)CC1=O (centres undefined)
inactive: Potency [1] | Potency [2] | Potency [3] | Potency [5] | Potency [6] | Potency [7] | Potency [18] | Potency [8] | Potency [9] | Potency [10] | Potency [11] | Potency [12] | outcome [13] | Potency [14] | Potency [15] | outcome [16] | Potency [17]

O=c1[nH][nH]c(=O)c2cc([N+](=O)[O-])ccc12
inactive: Potency [1] | Potency [2] | Potency [3] | Potency [4] | Potency [5] | Potency [6] | Potency [7] | Potency [18] | Potency [8] | Potency [9] | Potency [10] | Potency [11] | Potency [12] | outcome [13] | Potency [14] | Potency [15] | outcome [16] | Potency [17]

CC(C)(C)c1ccc(OCC2CO2)cc1 (centres undefined)
inactive: Potency [1] | Potency [2] | Potency [3] | Potency [4] | Potency [5] | Potency [6] | Potency [7] | Potency [18] | Potency [10] | Potency [11] | Potency [12] | outcome [13] | Potency [14] | Potency [15] | outcome [16] | Potency [17]

NC(=O)NC(N)=O
inactive: Potency [1] | Potency [2] | Potency [3] | Potency [4] | Potency [5] | Potency [6] | Potency [7] | Potency [18] | Potency [8] | Potency [10] | Potency [11] | outcome [13] | Potency [14] | Potency [15] | outcome [16] | Potency [17]

C=C(C)C(=O)OCC(C)O (centres undefined)
inactive: Potency [1] | Potency [2] | Potency [3] | Potency [4] | Potency [5] | Potency [6] | Potency [7] | Potency [8] | Potency [9] | Potency [10] | Potency [11] | Potency [12] | outcome [13] | Potency [14] | Potency [15] | outcome [16] | Potency [17]

COc1cccc2sc(N)nc12
inactive: Potency [1] | Potency [2] | Potency [3] | Potency [4] | Potency [5] | Potency [6] | Potency [7] | Potency [8] | Potency [9] | Potency [10] | Potency [11] | outcome [13] | Potency [14] | Potency [15] | outcome [16] | Potency [17]

C=Cc1ccc(C=C)cc1
inactive: Potency [1] | Potency [2] | Potency [3] | Potency [4] | Potency [5] | Potency [6] | Potency [7] | Potency [18] | Potency [8] | Potency [9] | Potency [10] | Potency [12] | outcome [13] | Potency [14] | outcome [16] | Potency [17]

Cc1c(C(=O)O)cccc1[N+](=O)[O-]
inactive: Potency [1] | Potency [2] | Potency [3] | Potency [4] | Potency [5] | Potency [6] | Potency [7] | Potency [18] | Potency [8] | Potency [9] | Potency [10] | Potency [11] | Potency [12] | outcome [13] | Potency [15] | outcome [16] | activation [19] -4.24%

C=Cc1ccccc1C=C
inactive: Potency [1] | Potency [2] | Potency [3] | Potency [4] | Potency [5] | Potency [6] | Potency [7] | Potency [9] | Potency [10] | Potency [11] | Potency [12] | outcome [13] | Potency [14] | Potency [15] | outcome [16] | Potency [17]

CC(C)N(C)C
inactive: Potency [1] | Potency [2] | Potency [3] | Potency [4] | Potency [5] | Potency [6] | Potency [7] | Potency [18] | Potency [8] | Potency [9] | Potency [10] | Potency [11] | Potency [12] | outcome [13] | Potency [14] | Potency [15] | outcome [16] | Potency [17]

CC(=O)CC(C)C
inactive: Potency [1] | Potency [2] | Potency [3] | Potency [4] | Potency [5] | Potency [6] | Potency [7] | Potency [18] | Potency [8] | Potency [9] | Potency [10] | Potency [11] | Potency [12] | outcome [13] | Potency [14] | Potency [15] | outcome [16] | activation [19] 2.1%

O=[N+]([O-])c1ccc(CCO)cc1
inactive: Potency [1] | Potency [4] | Potency [14] | Potency [15] | outcome [16] | Potency [17]

C/C(C=O)=C/c1ccccc1
inactive: Potency [1] | Potency [2] | Potency [3] | Potency [4] | Potency [5] | Potency [6] | Potency [7] | Potency [18] | Potency [8] | Potency [9] | Potency [10] | Potency [11] | Potency [12] | outcome [13] | Potency [14] | Potency [15] | outcome [16] | Potency [17]

OC/C(Br)=C(\Br)CO
inactive: Potency [1] | Potency [2] | Potency [3] | Potency [4] | Potency [5] | Potency [6] | Potency [7] | Potency [18] | Potency [8] | Potency [9] | Potency [10] | Potency [11] | outcome [13] | Potency [14] | outcome [16] | Potency [17]

Nc1cccc(O)c1
inactive: Potency [1] | Potency [2] | Potency [3] | Potency [4] | Potency [6] | Potency [7] | Potency [18] | Potency [8] | Potency [9] | Potency [10] | Potency [11] | Potency [12] | outcome [13] | Potency [14] | Potency [15] | outcome [16] | Potency [17]
